LmPK inhibitor = LmPK (Leishmania mexicana) enzyme inhibition | Q27686 | purified LmPK, Kinase-Glo ATP luminescence, 1 h | Potency, µM (titrated, usually from 57.5 µM), most hits filed as inhibitors | 290,000 tested, 0.37% active | AID 1721
Target sequence (Q27686 whole entry, looked up): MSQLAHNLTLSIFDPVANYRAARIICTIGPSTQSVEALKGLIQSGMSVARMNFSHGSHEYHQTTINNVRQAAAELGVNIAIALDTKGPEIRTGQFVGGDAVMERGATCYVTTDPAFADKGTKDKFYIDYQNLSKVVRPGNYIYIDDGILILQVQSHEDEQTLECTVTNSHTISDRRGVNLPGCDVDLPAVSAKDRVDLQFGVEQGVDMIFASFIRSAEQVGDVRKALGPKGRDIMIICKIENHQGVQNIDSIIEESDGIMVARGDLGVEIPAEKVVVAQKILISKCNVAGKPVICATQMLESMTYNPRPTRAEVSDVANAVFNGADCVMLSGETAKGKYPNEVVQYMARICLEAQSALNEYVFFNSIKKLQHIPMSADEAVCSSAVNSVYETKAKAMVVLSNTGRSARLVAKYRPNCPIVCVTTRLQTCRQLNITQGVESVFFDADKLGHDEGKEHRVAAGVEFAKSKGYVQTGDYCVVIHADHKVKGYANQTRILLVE
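Purified LmPK (0.1 nM) converted ADP (0.1 mM) to ATP with PEP (0.5 mM) in imidazole buffer pH 7.2 with KCl and MgCl2, 1 h at room temperature. ATP was read by Kinase-Glo luminescence; data normalized to uninhibited and no-enzyme controls.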
VACV mCherry inh = inhibitors of vaccinia virus infection (mCherry reporter signal); Vaccinia virus mCherry reporter infection, fluorescence; Potency, µM (doses to about 36.5 µM), actives largely listed as inhibitors; 310,000 tested, 0.63% active; AID 720579; calls by dose curve; tested in A549 cells; further: nearly all actives have a fitted effect of over 35% in size
HCMV inh = blocks human cytomegalovirus replication | HFF cells, HCMV-luciferase reporter, 72 h; active compounds read low | 410,000 tested, 4.5% active | activity change, negative = inhibition, % at 57.5 µM; in the data active means activity change below about -60%; inconclusive means no clear call, values can overlap the other calls; inactive means above about -39%
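Human foreskin fibroblasts infected with luciferase-reporter HCMV at MOI 1 PFU/cell, compounds at two doses. Luciferase measured 72 h post infection; normalized to buffer-only basal and Salinomycin (10uM) controls.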
TbPYK inhibitor = T. brucei pyruvate kinase inhibition | Potency, µM (top dose mostly 76.8 µM), usual class: inhibitors | TbPYK enzyme, Kinase-Glo Plus ATP luminescence, 45 min | Q57TT1 | 410,000 tested, 0.12% active; further: nearly all actives have a fitted effect of over 50% in size
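ADP (130 uM final) triggers the TbPYK reaction after compound addition; incubation is 45 min at room temperature. Kinase-Glo Plus is then added and luminescence imaged. Normalized data are fitted to concentration-effect curves.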
Vaccinia Venus = vaccinia inhibition (Venus reporter) | Potency, µM (highest dose often 36.5 µM), usual class: inhibitors | 330,000 tested, 0.46% active | Vaccinia virus Venus reporter expression, fluorescence; calls by dose curve; tested in A549 cells; further: nearly all actives have a fitted effect of over 30% in size
Of the large screens only hits and unclear results are named; the others gave an inactive call. Only some compounds are listed: those with a hit (about 5% of all), similar ones and a draw of the others. Unless noted, the call rests on the fitted dose curve; in most records, active means well fitted curve in the direction sought with a large enough effect; inconclusive means small, poorly fitted or top-dose-only effect, or another doubt; inactive means no such curve, though single readings can be large; an effect the other way counts as inactive or inconclusive.

CN1CCc2cc3c(cc2C1O)OCO3 (stereo not given)	none (no result: LmPK inhibitor, HCMV inh, TbPYK inhibitor)
Cc1ccsc1C(=O)N1CCCC(N2CCN(c3cccc(Cl)c3)CC2)C1 (stereo not given)	HCMV inh -64 (no result: VACV mCherry inh, Vaccinia Venus)
COc1ccc([C@H]2Cc3cc(O)cc(O)c3C(=O)O2)cc1O	HCMV inh -101.9 (no result: LmPK inhibitor)
CCOc1ccccc1N1CC(c2nc3ccccc3n2CCOc2ccc(C(C)(C)C)cc2)CC1=O (stereo not given)	none (no result: LmPK inhibitor)
CC(=O)C[C@H](O)CC(=O)[C@H]1OC(=O)CCCCC/C=C/Cc2ccccc21	none (no result: LmPK inhibitor)
COc1ccc(-c2noc(CCCC(=O)NC3CCCC3)n2)cc1	HCMV inh -80.4
CCCCCc1cc(O)c2c(C)cc(=O)oc2c1	HCMV inh -105 (no result: VACV mCherry inh, Vaccinia Venus)
COc1cc(C=NO)nc(-c2ccccn2)c1	VACV mCherry inh inconclusive, HCMV inh -100, Vaccinia Venus inconclusive (no result: LmPK inhibitor)
Cc1noc(/C=C/c2ccco2)c1S(=O)(=O)N1CCC(C(=O)Nc2ccc(F)c(Cl)c2)CC1	HCMV inh -84 (no result: LmPK inhibitor)
COc1ccc(C(=O)n2c(N)nc3ccccc32)cc1OC	none
Cc1cn2c(=O)cc(COC(=O)c3ccc(NC(=O)COc4ccccc4F)cc3)nc2s1	none (no result: LmPK inhibitor)
Cc1cc(/C=C(\C#N)C(=O)Nc2ccc(F)cc2)c(C)n1-c1ccc(N2CCOCC2)c([N+](=O)[O-])c1	HCMV inh -79 (no result: VACV mCherry inh, Vaccinia Venus)
COCCCOc1ccnc(CS(=O)c2nc3ccccc3[nH]2)c1C (stereo not given)	HCMV inh -65.1
CCN(C(=O)CSc1nc(-c2ccccc2)no1)c1cccc(C)c1	VACV mCherry inh 2.8µM, HCMV inh -107, Vaccinia Venus inconclusive (no result: LmPK inhibitor)
Cc1ccccc1C(=O)N1Cc2cnnn2-c2ccccc2C1C#N (stereo not given)	none (no result: LmPK inhibitor)
Cc1ccc(CNc2nc(NCC3CC3)nc3ccsc23)c(C)c1	HCMV inh -77.1 (no result: LmPK inhibitor)
O=C(NCCc1ccccc1)c1ccccc1NC(=O)C1CC=CCC1C(=O)O (stereo not given)	none
O=C1CSC(c2ccccc2)N1c1ccc([N+](=O)[O-])cc1 (stereo not given)	none
CN1CCN(c2ncc3nc(CCc4ccccc4)c(=O)n(Cc4cccs4)c3n2)CC1	none (no result: LmPK inhibitor, VACV mCherry inh, HCMV inh, Vaccinia Venus)
COc1cccc(Nc2cc3c(cn2)cc(-c2cccc(C(F)(F)F)c2)n3C)c1	HCMV inh -80.1 (no result: LmPK inhibitor, VACV mCherry inh, TbPYK inhibitor, Vaccinia Venus)
Cc1cccc(NC(=O)C2CCN(S(=O)(=O)c3ccc4c(c3)OCCCO4)CC2)n1	HCMV inh -79 (no result: LmPK inhibitor)
COc1cc(/C=C/C(=O)c2ccc3c(c2)OCO3)cc(Cl)c1O	VACV mCherry inh inconclusive, HCMV inh -62.3
O=S(=O)(Nc1ccc(Cl)cc1NS(=O)(=O)c1ccccc1)c1ccccc1	none (no result: LmPK inhibitor)
COc1cccc(NC(=O)CSc2nc3c(sc4ccccc43)c(=O)n2CCCN2CCCC2)c1	HCMV inh -102 (no result: VACV mCherry inh, Vaccinia Venus)
CC1=CC=CC2=NC(=O)CC(C)(C(=O)N(CC(=O)NC3CCCC3)c3ccccc3C)N12 (stereo not given)	none (no result: VACV mCherry inh, Vaccinia Venus)
COc1ccc(C(=O)NC2CCCc3ccccc32)cc1 (stereo not given)	HCMV inh -70.4
C/C(=N\NC(=O)c1ccc2c(c1)OCCO2)c1ccccc1	LmPK inhibitor 11µM, TbPYK inhibitor inconclusive
O=C(CCS(=O)(=O)c1cc2c(cc1Cl)NC(=O)CO2)NCc1ccccc1	none
CN1CCN(C(=O)CN(C2CCCCC2)S(=O)(=O)c2ccc(Br)cc2)CC1	none
COc1ccc(OC)c(-c2cc(C3CCN(c4cc(Cl)nc(N)n4)CC3)[nH]n2)c1	VACV mCherry inh 12.6µM, HCMV inh -88.5, Vaccinia Venus inconclusive
COc1cccc(CNC(=O)c2ccc(-n3c(C)cc4c3CCC(C)C4)cc2)c1 (stereo not given)	HCMV inh -82.5 (no result: LmPK inhibitor)
c1ccc(Nc2nc(-c3ccncc3)nc3ccccc23)cc1	none
O=C(CN1C(=O)c2ccccc2S1(=O)=O)c1ccccc1F	HCMV inh inconclusive
CC1CC(C)CN(S(=O)(=O)c2ccc(C(=O)Nc3nnc(-c4cccs4)o3)cc2)C1 (stereo not given)	HCMV inh -70.2
CCC1(CC)NC(=O)N(CC(=O)OC(C)C(=O)Nc2ccccc2OC)C1=O (stereo not given)	none (no result: LmPK inhibitor)
C=CC[C@H](CC(=O)N(CCO)Cc1ccccc1)C(=O)N[C@H](COC(=O)[C@@H](CC=C)Cc1ccc(F)cc1)C(C)(C)C	Vaccinia Venus inconclusive (no result: LmPK inhibitor)
CCOC(=O)c1ccc(N/C=C\C(=O)c2cccc(OC)c2)cc1	none
FC(F)(F)c1cccc(Sc2nc(-c3ccccc3)nnc2C(F)(F)F)c1	none (no result: VACV mCherry inh)
O=C(NNC1=Nc2ccccc2SC1)c1cccc([N+](=O)[O-])c1	HCMV inh -84
Cc1ccc(C2CC(=O)NC3=C2C(=O)CCC3)cc1Br (stereo not given)	none (no result: VACV mCherry inh)
COc1cccc(NC(=O)CSc2nc3c([nH]c4ccccc43)c(=O)n2C)c1	none
Cc1cc(NC(=O)c2cc(-c3cccc(Cl)c3)on2)nn1Cc1ccc(Cl)cc1	VACV mCherry inh inconclusive, HCMV inh -80, Vaccinia Venus inconclusive (no result: LmPK inhibitor)

Screening data from PubChem BioAssay.
